Bioassay records: PubChem BioAssay, several laboratories
CF NFkB inh: inhibitors of PAF-induced NF-kB signaling, primary screen, cell-based, GFP fluorescence, uHTS | KKLEB NF-kB-GFP reporter, GFP fluorescence overnight | inhibition, % at 5 µM | hit rate 0.86% among 360,000 | AID 588850, 2011;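 active = at least 50% inhibition at 5 µM, scaled per plate between neutral and stimulator controls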;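 note: PAF is a Pseudomonas aeruginosa culture filtrate used as stimulus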
MITF TRPM1 inh: inhibitors of MITF-dependent TRPM1 promoter reporter, primary screen, cell-based, SK-MEL-5, single point, luciferase. SK-MEL-5 TRPM1 promoter luciferase, 24 h. hit rate 0.83% among 330,000. inhibition, % at 12.5 µM;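 active = mean inhibition across replicates of 60% or more, whatever share of single replicates reaches that level; inconclusive = some that reach 60%, reason not given; inactive = mean inhibition across replicates below 60%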
Peg3 prom inh: Peg3 promoter-driven luciferase inhibitors, primary screen, cell-based, HeLa, luciferase luminescence; HeLa PEG-Prom luciferase reporter, overnight; inhibition, % at 20 µM; hit rate 1.7% among 360,000; AID 588405, 2011;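 active = inhibition of at least 50% at 20 µM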
KKLEB cytotox: cytotoxicity in KKLEB CF airway cells, primary screen, cytotoxicity control for CF NF-kB inhibitor project, cell-based, uHTS, fluorescence assay plates. KKLEB CF airway cells viability, ATPlite luminescence, overnight; stronger effect = lower value; cells stimulated with P. aeruginosa culture filtrate. activity change (cytotoxicity), % at 5 µM. hit rate 0.36% among 360,000. AID 602141, 2011;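 active = corrected activity change at or below -50% at 5 µM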
EBV LMP1 NFkB: EBV LMP1-driven NF-kappaB luciferase reporter inhibitors, primary screen, cell-based, luminescence, single point. LMP1-induced NF-kappaB luciferase reporter cells. inhibition, % at 12.5 µM. hit rate 0.69% among 350,000. AID 504558, 2011; in the data active = inhibition above about 41%; inconclusive = no clear call, values can overlap the other calls
Shn3 3UTR inh: reduction of Shn3 3'UTR firefly luciferase signal, primary screen, Schnurri-3 inhibitor project, cell-based, Clone20 osteoblasts, set 2. Clone20 osteoblast Shn3 3'UTR firefly luciferase, 24 h. inhibition, % at 12.5 µM. hit rate 0.52% among 360,000. AID 588674, 2011;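 active = mean inhibition of at least 75% with every replicate also reaching 75%; inconclusive = mean inhibition at least 75% but some replicate below; inactive = mean inhibition below 75%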
Of the large screens only hits and unclear results are named; the others gave an inactive call. Rows were chosen to be rich in hits. Some 2.9% of all compounds tested hit in one or more screens of this group.

Cc1ccc2nc(/C(C#N)=C\c3ccc(N4CCOCC4)o3)[nH]c2c1	none
COc1ccccc1C=NN=C(NN=Cc1ccccc1OC)NN=Cc1ccccc1OC	MITF TRPM1 inh 88
CCOC(=O)c1c(N2C(=O)C3C4C=CC(O4)C3C2=O)sc2c1CCCC2 (stereo not drawn)	Peg3 prom inh 51
COc1cccc(/C=N/n2c(N)c(S(=O)(=O)c3cccs3)c3nc4ccccc4nc32)c1	none
Cc1ccc(Cn2nc(C)c(NC(=O)CSc3nc4c(c(C(F)(F)F)n3)CCc3ccccc3-4)c2C)cc1	Peg3 prom inh 50
Cc1c(C(=O)Nc2ccc(Br)cc2)cnn1C	none
CCOC(=O)C1(C)CCN1C(=O)c1ccccc1Br (stereo not drawn)	none (no result: MITF TRPM1 inh, EBV LMP1 NFkB)
O=C(CC1C[C@H](C(=O)N2CCCCC2)[C@@]2(CCc3ccccc3)c3[nH]c4ccccc4c3CCN2C1=O)NCCc1ccccn1 (stereo partly drawn)	EBV LMP1 NFkB 69
CCOc1ccc(C2=Nn3c(nnc3-c3ccco3)SC2)cc1	KKLEB cytotox -68
CC(=O)c1cccc(OCC(=O)N(CCC2=CCCCC2)c2c(N)n(Cc3ccccc3)c(=O)[nH]c2=O)c1	none
C=C(C)COC(=O)c1ccccc1C(=O)OCC1(C)CO1 (stereo not drawn)	none
OCC[C@@H]1C[C@H](O)[C@@H](O)[C@]2(OCc3cc(Cl)ccc32)O1	none (no result: MITF TRPM1 inh, EBV LMP1 NFkB)
Cn1c(=O)c2c(nc(NCc3ccco3)n2C/C=C/c2ccccc2)n(C)c1=O	EBV LMP1 NFkB 41.8, Shn3 3UTR inh 87.9
COc1ccc(C2=Nn3c(nnc3-c3ccccn3)SC2)cc1OC	none
O=[N+]([O-])c1cc(/C=N\O)ccc1Oc1ccc(F)cc1	EBV LMP1 NFkB 65
NC(=O)c1csc(CCNC(=O)c2ccccc2)n1	none (no result: MITF TRPM1 inh)
CC(C)c1ccc(S(=O)(=O)/N=C2/C=C(Sc3ncn[nH]3)C(=O)c3ccccc32)cc1	CF NFkB inh 83.7, Peg3 prom inh 63.7
Fc1ccc(-n2nnc(-c3cnc4ccccc4c3)n2)cc1	Peg3 prom inh 52, EBV LMP1 NFkB inconclusive
OC(Cc1ccccc1Br)c1ncc(-c2ccc(Cl)cc2)[nH]1 (stereo not drawn)	none (no result: MITF TRPM1 inh, EBV LMP1 NFkB)
CCN(CC)c1ccc(C2NC(=O)c3ccccc3N2)cc1 (stereo not drawn)	KKLEB cytotox -80, EBV LMP1 NFkB 43
Cc1ccc(NCc2ccc(O)c3ncccc23)cc1	none
CN(C)S(=O)(=O)c1ccc(C(=O)NCCN2C(=O)S/C(=C\c3cccnc3)C2=O)cc1	none
Cc1ccc2nc(C(C)(C)C)c(Cc3cccc(Cl)c3)n2c1	none (no result: MITF TRPM1 inh, EBV LMP1 NFkB)
O=c1[nH]c(=S)[nH]cc1Oc1ccc(Cl)cc1	none
COC(=O)CSc1ncnc2scc(-c3ccccc3)c12	none
CCOC(=O)c1cccc(NC2c3ccccc3C(=O)N2Cc2ccco2)c1 (stereo not drawn)	Shn3 3UTR inh 90
Cc1cccc(N(Cc2ccccc2)C(=O)C2CCN(C(=O)c3ccccc3C)CC2)c1	none
CCCCNC(=O)c1nc(C2CCN(S(=O)(=O)c3ccccc3C(F)(F)F)CC2)oc1-c1cccc(C(F)(F)F)c1	none (no result: MITF TRPM1 inh, EBV LMP1 NFkB)
CNc1cc(-c2cccc(C(=O)N3CCOCC3)c2)ncn1	none (no result: MITF TRPM1 inh, EBV LMP1 NFkB)
Cn1c2c(c3ccccc31)CCN(CCCCN1CCN(c3ccccc3)CC1)C2=O	none
CN(C)CCNC(=O)c1cccc(-c2cnc3c(NC=O)cc(-c4ccccc4F)cn23)c1	Peg3 prom inh 96 (no result: MITF TRPM1 inh, EBV LMP1 NFkB)
COc1ccc([N+](=O)[O-])c(S(=O)(=O)c2ccccc2)n1	CF NFkB inh 85, Peg3 prom inh 111, KKLEB cytotox -55 (no result: MITF TRPM1 inh, EBV LMP1 NFkB)
COc1ccc(CCn2c(=S)[nH]c3cc(C(=O)NCc4ccco4)ccc3c2=O)cc1OC	MITF TRPM1 inh 91, Peg3 prom inh 51
CCCNC(=O)c1cc(S(=O)(=O)N2CCC3(CC2)OCCO3)ccc1F	none (no result: MITF TRPM1 inh)
O=Nc1c(O)n(Cc2ccccc2)c2ccccc12	none
Cc1ccc(-c2ccc(/C=N\NC(=O)c3cc4c(ccc5ccccc54)o3)o2)cc1[N+](=O)[O-]	Peg3 prom inh 90.8
COc1ccc(C(=O)NCCN2CCOCC2)cc1[N+](=O)[O-]	EBV LMP1 NFkB 80
